Screening data deposited in PubChem BioAssay by National Center for Advancing Translational Sciences (NCATS).
Pf Dd2 inh: inhibitors of Plasmodium falciparum Dd2 growth; P. falciparum Dd2 growth, SYBR Green, 72 h; Potency, µM (highest dose often 28.9 µM), inactives show at the top dose activity, negative = inhibition, most hits filed as inhibitors; 4.3% of 120,000 active; AID 1347417; active = well fitted inhibition curve with a large enough effect;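 note: plate controls were DMSO vehicle for no effect and reference drug for full effect; nearly all actives have a fitted effect of over 65% in size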
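Infected erythrocytes (Dd2, 0.3% parasitemia, 2.5% hematocrit final) are added to compound in RPMI-1640/Albumax II medium, grown 72 h at 37C in low oxygen, then lysed with saponin/Triton-X containing SYBR Green and read by fluorescence.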
The depositor's hits bear a star; i = inactive; [ ] = remark or other dose. The sample as a whole holds a higher share of hits than the screen did. Potency is the fitted concentration of half-maximal effect.

SMILES	Pf Dd2 inh
CN1C[C@@H]2C[C@H]1C(=O)N(Cc1ccccc1)c1ccccc1O2	-37%[44.1 µM]
N#Cc1ccc(C(=O)NC2CCN(c3cc(-c4ccccc4)[nH]n3)CC2)cc1	i
COC1C(=O)N(C2CCN(C(=O)c3ccncc3)CC2)C12CCOCC2 (stereo not drawn)	-9%
COCCNC(=O)C1CC(=O)N(c2n[nH]c3cc(Br)ccc23)C1 (stereo not drawn)	-10%
O=C(c1ccno1)N1CCN2C(=O)N(Cc3cccnc3)C[C@H]2C1	9%[44.1 µM]
CCNC(=O)[C@@H]1C[C@H](NC(=O)c2cc(C)on2)CN1Cc1nccs1	4%
COc1ccc(-c2cnc3n2CC(C(=O)NCC2CC2)CC3)cc1 (stereo not drawn)	-12%
Cc1cccc(Cn2c(CNC(=O)c3ccccc3)nc3ccccc32)c1	-5%
O=c1n(-c2ccc(C(F)(F)F)cc2)nc2n1CCN(Cc1cncs1)C2	-12%
CC(C)CCN(C)Cc1ccccc1C(F)(F)F	-14%[44.1 µM]
COc1c(C)cccc1C(=O)N1CCOC(c2ccc(Cl)c(Cl)c2)C1 (stereo not drawn)	-7%
CCOC(=O)N1CCC(NC(=O)c2cnn(-c3cccc(Cl)c3C)c2C2CCN(C(=O)OC(C)(C)C)CC2)CC1	i
COc1ccc(CNC(=O)c2ccc(Cn3ccn4nc5c(c4c3=O)CCCC5)cc2)cc1OC	-12%
COc1cccc2c1OCCCN(CC1(O)CNCCOC1)C2 (stereo not drawn)	-8%
O=C(NC1CCCC1)N1CCC2(CC1)CC(N(C(=O)c1ccccc1)C1CC1)CCO2 (stereo not drawn)	i
CCc1cc(C(=O)Nc2cnn(Cc3ccccc3C)c2)no1	0%
COc1ccc(CNC(=O)CSc2ncc3c(n2)-c2ccc(Cl)cc2N(Cc2ccc(F)cc2)S3(=O)=O)cc1OC	11µM*
O=C1NC(=NC2CCCC2)C2(CCN(Cc3ccccc3)C2)N1c1cccnc1 (stereo not drawn)	-3%
C#CCNC(=O)[C@@H]1Cc2cn(Cc3ccncc3)c3cccc(c23)[C@H](CC(C)C)N1	10µM*
CCn1cc(S(=O)(=O)c2cccc(Cl)c2)c(=O)c2cc(F)c(N3CCC(C)CC3)cc21	i
Cc1cccc(OCC(=O)NCc2ccc3c(c2)CCN3C(=O)c2ccccc2)c1	10µM*
Clc1ccc(-c2cnc([C@@H]3COCCN3Cc3ccccc3)[nH]2)cc1	10µM*
COc1ccc(-c2cn3c(n2)sc2cc(C(=O)NCCCN4CCCCC4)ccc23)cc1	1.1µM*
COc1cccc(NC(=O)c2cc3c(N4CCSCC4)nc(C)cn3n2)c1	i
Cc1ccc(Cn2c(C3CCN(C(=O)c4ccc(C)s4)CC3)n[nH]c2=O)cc1	11µM*
SMILES	Pf Dd2 inh
Cc1cc(C(=O)N2CCC3(CC2)CC(N(Cc2ccc(F)cc2)C2CC2)CCO3)n(C)n1 (stereo not drawn)	i
CCc1ocnc1C(=O)N1CCC2(CCC(=O)N(CCc3cnc[nH]3)C2)CC1	-13%
CCOC(=O)c1[nH]c(C)c(CCC(=O)N2CCN(c3cccc(OC)c3)CC2)c1C	4µM*
COc1cc(OC)cc(OCc2nc3c(n2Cc2ccccc2)C(=O)N(Cc2cccc(Cl)c2)CCN3)c1	7.9µM*
CNC(=O)CCn1ncc2cc(OCc3ccccc3-c3cccc(OC)c3)ccc21	-4%[44.1 µM]
COCc1noc([C@@H]2CC(F)(F)CN2C(=O)C2(C)CC2)n1	22%
CC(C)c1ccc(NC(=O)c2ccc3c(c2)N(C)C2CCCN2C3=O)cc1 (stereo not drawn)	i
CCOc1ccc(Nc2ncnc3onc(-c4ccc(Cl)cc4)c23)cc1	-20%
C#CCNC(=O)[C@@H]1Cc2cn(Cc3nccn3C)c3cccc(c23)[C@H](CC(C)C)N1	10µM*
CC1=C[C@@H](CNC(=O)CN(C)C)[C@H](C(C)C)C[C@H]1Cc1nc2ccc(Cl)cc2[nH]1	6.3µM*
Cn1ccnc1CN1CCNc2cc(Nc3ccccc3)ncc2C1	i
COCCCNC(=O)c1c(C)noc1-c1cc(OC)cc(OC)c1	-4%
CC(C)N(C)Cc1nnnn1CC(=O)NCC1CCCN(c2ncccn2)C1 (stereo not drawn)	-6%
COc1ccc(CNC(=O)c2cc(Nc3ccc(OC)cc3OC)nc3ccccc23)cc1	8%
Cc1cc(-n2c(SCc3ccccc3F)nc3[nH]ncc3c2=O)ccc1Cl	-27%
CCCN1CCCC2(Cc3ccccc3CN(C(=O)C3CCN(C)CC3)C2)C1 (stereo not drawn)	-18%
Cc1ccc2nc3n(c2c1)[C@@H](CNC(=O)NC(C)C)COC3	i
CC(=O)N1CC[C@H](c2nnc(Cc3c[nH]c4ccccc34)o2)C1	-9%[44.1 µM]
COc1ccc(NC(=O)N2Cc3[nH]cnc3C[C@H]2c2nc(-c3ccc(Cl)cc3)no2)cc1	7%
COCCNc1cc(-c2cncc(C(=O)N3CCOCC3)n2)c2cc[nH]c2n1	-12%
O=C(Cn1cccc1-c1nc(-c2ccc3c(c2)OCO3)no1)Nc1cc(F)cc(F)c1	5µM*
Cc1cccc(NC(=O)Cn2cccc2-c2nc(-c3ccc(F)cc3)no2)c1C	-14%
CC(=O)N1Cc2ccccc2CC2(CCN(Cc3ccncc3)C2)C1 (stereo not drawn)	-8%
Cc1ccc(C)c(-c2cc3c(=O)n(CCNC(=O)c4ccc(F)cc4Cl)ccn3n2)c1	-4%
Cc1cn2nc(C(=O)N3CCC(NC(=O)c4ccc(C)c(C)c4)CC3)cc2c(=O)[nH]1	-1%
SMILES	Pf Dd2 inh
OC(c1ccc2c(c1)CCO2)c1nc(Nc2cccc(C(F)(F)F)c2)n[nH]1 (stereo not drawn)	i
CCN1CCN(c2cc(C)c3cc(NC(=O)c4cccc(C(F)(F)F)c4)ccc3n2)CC1	5.6µM*
Cc1nnc(N2CCC(C(=O)N3CCCCC3)CC2)c2nn(-c3ccc(Cl)cc3)c(C)c12	10µM*
CC1(COCC2CC2)COc2ccc(C(=O)NCc3ccncc3)cc2N1 (stereo not drawn)	8%[44.1 µM]
CCn1ccnc1CN1CCCC(C(=O)Nc2ccccc2-c2ccc(OC)cc2)C1 (stereo not drawn)	i
CC(=O)Nc1ccc(S(=O)(=O)NC[C@@H]2C=C(C)[C@H](CC(=O)NCCN(C)C)C[C@H]2C(C)C)cc1	-2%
COc1ccc(CN2C(=O)c3oc4ccccc4c(=O)c3C2c2ccc(O)cc2)cc1 (stereo not drawn)	-28%
O=C(N[C@@H]1C[C@H](Cn2cc(C3CC3)nn2)[C@@H](O)[C@H]1O)c1cnccn1	14%[44.1 µM]
COc1ccc(C2(C(=O)N3CCCN(C(=O)C4CC4)C(c4ccccc4)CC(=O)NCC3)CC2)cc1 (stereo not drawn)	i
CCOc1cc(C2CC(=O)Nc3c2c(C)nn3-c2nc(C)cc(C)n2)ccc1O (stereo not drawn)	-28%
Cc1noc(C)c1[S+](=O)([O-])N1CCC2(C1)C(=O)N(Cc1ccccc1)c1ccccc12 (stereo not drawn)	i
O=C(NC1CCCC1)c1ccc2c(c1)N(Cc1ccc(C(F)(F)F)cc1)C(=O)c1ccccc1S2	13µM*
O=C(c1ccoc1)N1CCC(Nc2cccn3ncnc23)CC1	-18%
Cc1ccc(CNC(=O)CCc2ccc3c(c2)CN(C(=O)NC(C)C)CCO3)o1	i
O=C(Nc1ccc([C@@H](O)[C@H]2COCC(=O)N2Cc2ccc(F)cc2)cc1)c1ccccc1	i
CC(C)(C)CN1CC2ON=C(C(=O)O)C2C1 (stereo not drawn)	18%[44.1 µM]
O=C(CCc1nc(C2CCCN2C(=O)CC2CCCC2)no1)NCc1ccccc1 (stereo not drawn)	i
N#Cc1ccc(CN2CCn3nnc(-c4nc(-c5ccsc5)no4)c3C2=O)cc1	-6%
